# Source: PubChem
# Most compounds without a hit are left out; they make up all but 13% or so of the library.
# Lassa entry inh: Lassa virus entry inhibition; actives 1.2% (n = 300,000); Potency, µM (doses to about 37.9 µM), for inactives: at the top dose activity change, negative = inhibition, most hits filed as inhibitors; AID 540256; Lassa virus pseudotype entry inhibition, cell reporter; calls by dose curve; tested in HEK293 cells; note: potency is the fitted concentration of half-maximal effect; % is set by controls: 0 for no effect and ±100 for the full control effect; nearly all actives have a fitted effect of over 50% in size
# Cycloheximide cs: counter-screen for Shiga toxin inhibitors: cycloheximide protein synthesis inhibition | cell reporter, cycloheximide protein synthesis inhibition counterscreen | max response, % | actives 12% (n = 300,000); in the data active = max response mostly above about 13%, no sharp cut-off; inactive = mostly below about 14%; note: read at 38.3 µM for the half of the compounds with a filed dose; 0% is about no effect
# HCV inh: inhibitors of hepatitis C virus infection. Huh7.5.1 HCVcc-Cre infection, luciferase reporter, 44 h. Potency, µM (titrated, usually from 41.8 µM), for inactives: at the highest dose activity change, negative = inhibition, usual class: inhibitors. actives 3.4% (n = 340,000). AID 651820; active = well fitted inhibition curve with a large enough effect; inconclusive = small, poorly fitted or top-dose-only effect, or another doubt; inactive = no such curve, though single readings can be large or run the other way; note: potency is the fitted concentration of half-maximal effect; % is set by controls: 0 for no effect and ±100 for the full control effect
#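 A cell-based infection assay in which seeded cells (1,000 per well) receive test compound after 4 h, are inoculated with HCVcc-Cre at approximately 0.5 moi, and are incubated 44 h before luminescence detection.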
# Shiga toxin inh: Shiga toxin inhibition; inhibition, % at 38.7 µM; Vero cells, Shiga toxin protein synthesis inhibition reporter; actives 9.2% (n = 290,000); in the data active = inhibition mostly above about 28%, no sharp cut-off; inactive = mostly below about 43%; note: 0% is about no effect
# MARV entry inh: blocks Marburg virus binding to or entry into cells. Marburg virus pseudotyped entry inhibition, cell reporter. Potency, µM (doses to about 37.8 µM), for the others: top-dose activity change, negative = inhibition, hits mostly inhibitors. actives 1.8% (n = 300,000). AID 540276; calls by dose curve; tested in HEK293 cells; note: potency is the fitted concentration of half-maximal effect; % is set by controls: 0 for no effect and ±100 for the full control effect
# FMDV antiviral: antivirals against foot and mouth disease virus; FMDV antiviral cell-based qHTS; Potency, µM (top dose mostly 57.9 µM), without a hit: at the highest dose activity change, negative = inhibition, hits mostly inhibitors; actives 1.2% (n = 410,000); AID 1159524; calls by dose curve; tested in HEK293T cells; note: read-out not given here; potency is the fitted concentration of half-maximal effect; % is set by controls: 0 for no effect and ±100 for the full control effect; nearly all actives have a fitted effect of over 45% in size
# Starred values were filed as active, the others as inactive; ? = inconclusive; . = not tested or not shown; [ ] = remark or other dose.
SMILES,Lassa entry inh,Cycloheximide cs,HCV inh,Shiga toxin inh,MARV entry inh,FMDV antiviral
CCOc1ccccc1C(c1c(O)nc(SC)[nH]c1=O)c1c(O)nc(SC)[nH]c1=O,-3%[46.1 µM],.,3%,.,-2%[46.1 µM],-13%
COc1cc(C2C(=O)c3ccccc3C2=O)ccc1O,.,59*,-15%,.,.,26%
Cc1ccc(-c2nnc(SCc3ccccc3F)o2)cc1,?,44*,?,63*,16µM*,10%
Nc1nc(=S)c2ncn(C3OC(CO)C(O)C3O)c2[nH]1 (centres undefined),20%,-4,-24%,9,?,-5%
CS(=O)(=O)N(CC(=O)Nc1ccc2c(c1)OCO2)Cc1ccccc1,11%,13*,-18%,28,16%,.
O=C(Nc1cccnc1)C1OCCc2ccccc21 (centres undefined),-3%,-2,-3%,-1,-28%,-11%
O=C(CSc1ccccc1)N1CCc2c([nH]c3ccccc23)C1c1ccc(Cl)cc1 (centres undefined),?,.,.,.,.,-17%
Cc1nc(Oc2ccccc2)c2oc3ccccc3c2n1,?,-2,?,-9,-6%,-20%
O=S(=O)(c1cccc(-c2nc3ccccc3s2)c1)N1CCOCC1,0%,14,-27%,2,-20%,26%
COc1cc(C2C3=C(CC(C)(C)CC3=O)OC3=C2C(=O)CC(C)(C)C3)cc([N+](=O)[O-])c1O,-13%,-4,3%,15,0%[46.1 µM],2%
Cc1ccc2nc(N3C(=O)C(O)=C(C(=O)c4cc5ccccc5o4)C3c3cccs3)sc2c1 (centres undefined),?,62*,?,98*,3%,34%
N/C(=N\OC(=O)C12CC3CC(CC(C3)C1)C2)c1ccccn1,?,41*,8%,43*,?,19%
CCOc1ccc(NS(=O)(=O)c2cc(NC(=O)CCS(=O)(=O)c3ccc(C)cc3)ccc2OC)cc1,-27%,-2,?,-3,?,9%
Clc1cccc(-c2cc3nc4c(c(N5CCNCC5)n3n2)CCCC4)c1,.,31*,5%,43,.,.
Cn1c(NCC(O)CO)nc2c1c(=O)n(Cc1ccc(Cl)c(Cl)c1)c(=O)n2C (centres undefined),4%,-1,1%,11,?,?
Cc1oc(C(=O)O)cc1CSCc1ccoc1C(=O)O,15%,1,31%,-1,7%,-3%
Cc1c(/C(O)=C2\C(=O)C(=O)N(CCN(C)C)C2c2ccco2)cnn1-c1ccccc1 (centres undefined),-2%,30*,10%,67*,8%,8%
CCCn1c(CCc2ccccc2)nnc1SCC(=O)N1CCOCC1,15%,-2,2%,25,7%[46.1 µM],-1%
Cc1ccc(C(=O)COC(=O)c2ccc(O)cc2)cc1,?,33*,-7%,94*,?,17%
CCn1c(SCc2ccc([N+](=O)[O-])cc2)nnc1C(C)NC(=O)c1ccc(C)cc1 (centres undefined),-1%,-7,11%,-12,25%,-25%
Cc1ccc(F)c(S(=O)(=O)NC(=O)C2(C)CCN2C(=O)Cc2ccccc2Cl)c1 (centres undefined),.,.,.,.,.,4%
C/C=C/c1ccc(OCC(O)CN2CCCCC2CC)c(OC)c1 (centres undefined),-5%,1,2.5µM*,-5,-23%[46.1 µM],-9%
CCC1CN(S(=O)(=O)c2cc(-c3cc(C)no3)ccc2C)c2cc(Cl)ccc2O1 (centres undefined),5%[46.1 µM],.,.,.,.,-17%
Cc1cccc(C)c1N(CC(=O)NCc1ccco1)C(=O)CNS(=O)(=O)c1ccc(F)cc1,-29%,2,14%,17,8.9µM*,25%
Cc1cc(C)cc(OCC(=O)NCC2CCCO2)c1 (centres undefined),7%,24*,8%,100*,5%,.
Cc1ccc(S/C=C\C(=O)c2ccccc2)cc1,-10%,44*,?,79*,?,15%
